Results with a measured potency or affinity are listed apart. The source made the active and inactive calls.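 Rule for the calls: active = signal-lowering compounds whose fitted half-maximal concentration is at or below twice the top tested dose in every run; inconclusive = runs disagree, flat 30 to 70% inhibition, or poor curve fit; inactive = the rest.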
Target: Protein S100-A4 (Homo sapiens) (UniProt P26447)
Assay: S100A4-myosin IIA binding inhibitor potency, dose response, biochemical, fluorescence polarization, cherry-picked hits (AID 687001)
Details: FP, S100A4/TAMRA-myosin IIA peptide binding; series mostly up to 11 µM

Sequence of Protein S100-A4 (Homo sapiens) (P26447 whole entry, looked up): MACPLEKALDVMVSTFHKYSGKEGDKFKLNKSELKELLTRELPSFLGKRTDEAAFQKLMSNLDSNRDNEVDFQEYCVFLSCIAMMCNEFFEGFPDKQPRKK

outcome, inactive:
Cc1ccc(NC(=S)N(C)C)cc1C
COc1ccccc1CNc1nc(C)c(C(C)=O)s1
CC(C(=O)NC1CCCCC1)N1C(=O)c2cccc3cccc1c23 (stereo not given)
O=C(Nc1ccc(C(F)(F)F)cc1)N[C@H]1C=C[C@@H](CC(=O)N2CCCCC2)O[C@@H]1CO
C[C@@H]1CN([C@H](C)CO)C(=O)Cc2cc(NC(=O)Nc3ccc(C(F)(F)F)cc3)ccc2O[C@H]1CN(C)Cc1ccc2c(c1)OCO2
CO[C@H]1CC[C@H]2CCOc3c(C#N)cccc3C(=O)N(C)C[C@H](c3ccccc3)CC(=O)N(C)C[C@H]1O2
COc1ccc(CNC(=O)c2cc(S(=O)(=O)N3CCCCC3)ccc2Cl)cc1OC
Cc1nonc1NC(=O)CSc1nnc(N)s1
COC(=O)CCCC1=CC2=C(c3ccccc3)C(=O)C(C)(OC(=O)C3CCCC3)C(=O)C2=CN1Cc1ccc2c(c1)OCO2 (stereo not given)
Cc1ccc(N(C)S(=O)(=O)c2cccc(C(=O)NCCCN3CCCC3=O)c2)cc1
CC(C)CC(=O)Nc1c2c(nn1-c1ccc(F)cc1)CS(=O)C2 (stereo not given)
CC(=O)Nc1ccc(C=NNc2nnc(NN=Cc3ccc(NC(C)=O)cc3)c3ccccc23)cc1
C[C@H](CO)N1C[C@H](C)[C@H](CN(C)Cc2ccccc2)Oc2c(NC(=O)CCCCCC(=O)Nc3ccccc3N)cccc2C1=O
Cc1cc(=O)oc2c(C)c(OCC(=O)N3CCN(C(=O)C4COc5ccccc5O4)CC3)ccc12 (stereo not given)
CC1(C(=O)Nc2ccc3c(c2)OCO3)CCN1C(=O)Cc1cccc2ccccc12 (stereo not given)

— PubChem BioAssay AID687001 (Broad Institute, 2013)
